{"source": "ChEMBL document CHEMBL3988442", "about": "“University of Dundee, Small-Polar-MMV Screening Library” (2021)", "key": {"[1]": {"target": "T1, Aspartate--tRNA(Asp/Asn) ligase (Mycobacterium tuberculosis (strain ATCC 25618 / H37Rv)) (UniProt P9WFW3)", "T1 sequence (whole entry)": "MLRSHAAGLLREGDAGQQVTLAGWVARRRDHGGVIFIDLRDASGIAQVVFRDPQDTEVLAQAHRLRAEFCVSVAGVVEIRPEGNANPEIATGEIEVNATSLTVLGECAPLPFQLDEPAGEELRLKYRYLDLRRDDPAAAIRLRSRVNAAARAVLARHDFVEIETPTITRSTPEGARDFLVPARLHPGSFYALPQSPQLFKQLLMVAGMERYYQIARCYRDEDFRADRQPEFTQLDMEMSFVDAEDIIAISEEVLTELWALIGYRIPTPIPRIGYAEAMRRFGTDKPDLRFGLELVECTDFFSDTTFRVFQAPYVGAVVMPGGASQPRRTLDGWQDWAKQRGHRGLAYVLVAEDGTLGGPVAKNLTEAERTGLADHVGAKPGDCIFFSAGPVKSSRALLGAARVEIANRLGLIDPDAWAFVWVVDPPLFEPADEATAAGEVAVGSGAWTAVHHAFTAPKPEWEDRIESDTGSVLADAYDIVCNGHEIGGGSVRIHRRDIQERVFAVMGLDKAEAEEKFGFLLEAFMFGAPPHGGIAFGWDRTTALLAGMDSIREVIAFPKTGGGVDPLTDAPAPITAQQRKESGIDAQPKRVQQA", "assay": "Assay for Asp RNA synthetase-1 from Mycobacterium tuberculosis", "format": "functional", "design": "scale not given: direction of the effect not stated beside the values", "conditions": "30 µM"}, "[2]": {"target": "Shiga toxin 2 (Escherichia coli O157:H7) (UniProt P09385+P09386)", "assay": "E. coli 0.157:H7 Shiga Toxin SOP - stx2 screening assay", "format": "functional", "design": "scale not given: direction of the effect not stated beside the values", "conditions": "30 µM"}}, "data": [{"molecule": "O=C(c1ccco1)N1CCC2(CC1)C(=O)NCCN2CC1CC1", "values": [{"measurement": "Percent Effect", "setting": "[1]", "result": 10.6, "unit": "%"}, {"measurement": "Percent Effect", "setting": "[2]", "result": -10.1, "unit": "%"}]}, {"molecule": "O=C1NCCCCC1Sc1nnc(-c2cccnc2)n1C1CC1", "note": "(centres undefined)", "values": [{"measurement": "Percent Effect", "setting": "[1]", "result": -3.62, "unit": "%"}, {"measurement": "Percent Effect", "setting": "[2]", "result": 7.22, "unit": "%"}]}, {"molecule": "c1csc(-c2nc(CN3CCOC(Cn4cncn4)C3)cs2)c1", "note": "(centres undefined)", "values": [{"measurement": "Percent Effect", "setting": "[1]", "result": -6.66, "unit": "%"}, {"measurement": "Percent Effect", "setting": "[2]", "result": 31.4, "unit": "%"}]}, {"molecule": "CCN(CC)c1ccc(NS(=O)(=O)c2cnn(C)c2)cn1", "values": [{"measurement": "Percent Effect", "setting": "[1]", "result": 2.14, "unit": "%"}, {"measurement": "Percent Effect", "setting": "[2]", "result": -30.7, "unit": "%"}]}, {"molecule": "CN(C)C(=O)CCC(=O)NCc1cccnc1-n1cnc2ccccc21", "values": [{"measurement": "Percent Effect", "setting": "[1]", "result": -3.48, "unit": "%"}, {"measurement": "Percent Effect", "setting": "[2]", "result": -4.51, "unit": "%"}]}, {"molecule": "COc1ccc(NC(=O)C2CCOC2)c(N2CCN(C(C)=O)CC2)n1", "note": "(centres undefined)", "values": [{"measurement": "Percent Effect", "setting": "[1]", "result": 1.42, "unit": "%"}, {"measurement": "Percent Effect", "setting": "[2]", "result": -6.14, "unit": "%"}]}, {"molecule": "CC1=NN(c2ccc(C(=O)N3CCCC(n4ccnc4)C3)cc2)CC1", "note": "(centres undefined)", "values": [{"measurement": "Percent Effect", "setting": "[1]", "result": 1.08, "unit": "%"}, {"measurement": "Percent Effect", "setting": "[2]", "result": -30.6, "unit": "%"}]}, {"molecule": "CCc1[nH]ncc1C(=O)N1CCCC(n2nc(C)nc2C)C1", "note": "(centres undefined)", "values": [{"measurement": "Percent Effect", "setting": "[1]", "result": -1.03, "unit": "%"}, {"measurement": "Percent Effect", "setting": "[2]", "result": 12.8, "unit": "%"}]}, {"molecule": "CNS(=O)(=O)CCCN1CCCC1c1cc(C)on1", "note": "(centres undefined)", "values": [{"measurement": "Percent Effect", "setting": "[1]", "result": 1.49, "unit": "%"}, {"measurement": "Percent Effect", "setting": "[2]", "result": 5.74, "unit": "%"}]}, {"molecule": "Cn1cc(CN2CCc3onc(COc4cccnc4)c3C2)cn1", "values": [{"measurement": "Percent Effect", "setting": "[1]", "result": -6.13, "unit": "%"}, {"measurement": "Percent Effect", "setting": "[2]", "result": -65.9, "unit": "%"}]}, {"molecule": "Cn1ccnc1N1CCN(C(=O)Cc2ccc(F)cc2)CC1", "values": [{"measurement": "Percent Effect", "setting": "[1]", "result": 3.25, "unit": "%"}, {"measurement": "Percent Effect", "setting": "[2]", "result": -73, "unit": "%"}]}, {"molecule": "CCn1c(Nc2ccccc2OC)nc2c(C)nn(C)c2c1=O", "values": [{"measurement": "Percent Effect", "setting": "[1]", "result": -3.4, "unit": "%"}, {"measurement": "Percent Effect", "setting": "[2]", "result": -16.8, "unit": "%"}]}, {"molecule": "CCc1nc(CN2CCN(C(=O)CCc3ccccc3)CC2)cs1", "values": [{"measurement": "Percent Effect", "setting": "[1]", "result": -4.18, "unit": "%"}, {"measurement": "Percent Effect", "setting": "[2]", "result": -33.2, "unit": "%"}]}, {"molecule": "Cc1cc(O)c(OCC(=O)/N=c2\\[nH]cc(C)s2)cn1", "values": [{"measurement": "Percent Effect", "setting": "[1]", "result": -2.4, "unit": "%"}, {"measurement": "Percent Effect", "setting": "[2]", "result": -6.58, "unit": "%"}]}, {"molecule": "O=C1NCCN1C1CCN(Cc2nc(-c3ccoc3)no2)CC1", "values": [{"measurement": "Percent Effect", "setting": "[1]", "result": -7.34, "unit": "%"}, {"measurement": "Percent Effect", "setting": "[2]", "result": -21.2, "unit": "%"}]}, {"molecule": "COc1ccc(OC)c(CN2CCCCCC2c2cccs2)c1", "note": "(centres undefined)", "values": [{"measurement": "Percent Effect", "setting": "[1]", "result": -3.22, "unit": "%"}, {"measurement": "Percent Effect", "setting": "[2]", "result": -16.4, "unit": "%"}]}, {"molecule": "CCc1nc(C2CCCN(C(=O)c3cn(C)nc3C)C2)no1", "note": "(centres undefined)", "values": [{"measurement": "Percent Effect", "setting": "[1]", "result": -7.17, "unit": "%"}, {"measurement": "Percent Effect", "setting": "[2]", "result": -20.7, "unit": "%"}]}]}
